Counter-ions that a name gives are not always drawn.
How the values were obtained:
Settings in all cases: incubation time: 27 h, anaerobic, 37 °C;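 for the amine columns active = adjusted P below 0.05 in both replicates with a change the same way and a mean fold change under 0.8 or over 1.25; inactive = the rest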
[1] = tested on: Clostridium sporogenes DSM 1664; test: growth (OD595) fold change vs plate DMSO controls (fold change (ratio)); higher = more growth
Summary of the method: (§1)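 Growth is the fold change relative to the median of plate DMSO controls. Readings came from anaerobic mGAM cultures in 96-well plates grown for 27 h at 37 °C and read at 595 nm. They were blank-subtracted, corrected for compound background with 20 µM compound solutions in water, and converted to OD with a calibration factor of 5. Values are means of 2 biological replicates, and fold changes above 1.5 were set to NA.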

[2] = tested on: Escherichia coli IAI1; test: as above
Summary of the method: as §1

[3] = tested on: Klebsiella aerogenes DSM 30053; test: as above
Summary of the method: as §1

[4] = tested on: Ruminococcus gnavus DSM 108212; test: as above
Summary of the method: as §1

[5] = tested on: Klebsiella aerogenes DSM 30053; test: fold change of Histamine concentration vs plate DMSO controls (fold change (ratio)); higher = more amine produced, active = hit call of the paper (significant change in both replicates, either direction)
Summary of the method: (§2)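 In 80 µL wells, cultures of four gut bacterial strains in mGAM started at OD 0.1 before a 1:1 dilution and grew anaerobically at 37 °C for 27 h. Compounds were added to 20 µM final, except sweeteners at 50 µM final. After extraction of whole cultures with cold acetonitrile/methanol plus 0.1% formic acid and centrifugation, amines were measured by LC–triple-quadrupole MS in dynamic MRM mode against external calibration curves, with within-batch drift correction. Values give fold change over DMSO controls on the same plate, averaged across 2 biological replicates.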

[6] = tested on: Clostridium sporogenes DSM 1664; test: fold change of Tryptamine concentration vs plate DMSO controls (fold change (ratio)); higher = more amine produced, active = hit call of the paper (significant change in both replicates, either direction)
Summary of the method: as §2

[7] = tested on: Ruminococcus gnavus DSM 108212; test: as above
Summary of the method: as §2

[8] = tested on: Escherichia coli IAI1; test: fold change of Putrescine concentration vs plate DMSO controls (fold change (ratio)); higher = more amine produced, active = hit call of the paper (significant change in both replicates, either direction)
Summary of the method: as §2

[9] = tested on: Klebsiella aerogenes DSM 30053; test: as above
Summary of the method: as §2

[10] = tested on: Escherichia coli IAI1; test: fold change of Cadaverine concentration vs plate DMSO controls (fold change (ratio)); higher = more amine produced, active = hit call of the paper (significant change in both replicates, either direction)
Summary of the method: as §2

[11] = tested on: Klebsiella aerogenes DSM 30053; test: as above
Summary of the method: as §2

[12] = tested on: Ruminococcus gnavus DSM 108212; test: fold change of 2-Phenylethylamine concentration vs plate DMSO controls (fold change (ratio)); higher = more amine produced, active = hit call of the paper (significant change in both replicates, either direction)
Summary of the method: as §2

Compound | growth [1] | growth [2] | growth [3] | growth [4] | fold change of Histamine concentration [5] | fold change of Tryptamine concentration [6] | fold change of Tryptamine concentration [7] | fold change of Putrescine concentration [8] | fold change of Putrescine concentration [9] | fold change of Cadaverine concentration [10] | fold change of Cadaverine concentration [11] | fold change of 2-Phenylethylamine concentration [12]
COc1c(N2CCNC(C)C2)c(F)cc2c(=O)c(C(=O)O)cn(C3CC3)c12 (stereo unspecified) [Gatifloxacin] (20 µM) | 0.0115 | 0.0496 | 0.235 | 0.0125 | 0.285 (active) | 0.0452 (active) | 0.226 (active) | 0.888 (inactive) | 1.02 (inactive) | 0.264 (active) | 0.97 (inactive) | 0.226 (active)
C[C@H](CCC(=O)O)[C@H]1CC[C@H]2[C@@H]3C(=O)C[C@@H]4CC(=O)CC[C@]4(C)[C@H]3CC(=O)[C@]12C [Dehydrocholic acid] (20 µM) | 0.917 | 0.968 | 0.94 | 0.872 | 1.02 (inactive) | 0.96 (inactive) | 0.987 (inactive) | 0.975 (inactive) | 1.01 (inactive) | 0.982 (inactive) | 1.01 (inactive) | 0.859 (inactive)
COC(=O)[C@H](Cc1ccccc1)NC(=O)[C@@H](N)CC(=O)O [Aspartame] (50 µM) | 1.05 | 0.921 | 0.997 | 1.01 | 1.03 (inactive) | 0.944 (inactive) | 1.01 (inactive) | 0.968 (inactive) | 1.01 (inactive) | 1.04 (inactive) | 0.99 (inactive) | 1.04 (inactive)
Cc1ncc([N+](=O)[O-])n1CC(O)CCl (stereo unspecified) [Ornidazole] (20 µM) | 0.007 | 0.984 | 1.04 | 0.0518 | 0.885 (inactive) | 0.00845 (active) | 0.0747 (active) | 0.976 (inactive) | 0.986 (inactive) | 0.962 (inactive) | 1.02 (inactive) | 0.0499 (active)
CC(C(=O)O)c1ccc2c(c1)CC(=O)c1ccccc1S2 (stereo unspecified) [Zaltoprofen] (20 µM) | 0.876 | 0.998 | 0.985 | 0.873 | 1.1 (inactive) | 1.01 (inactive) | 1.12 (inactive) | 1.01 (inactive) | 1.04 (inactive) | 0.931 (inactive) | 1.05 (inactive) | 1.33 (inactive)
CC(=O)c1ccc2c(c1)N(CCCN(C)C)c1ccccc1S2 [Acetopromazine maleate salt] (20 µM) | 0.96 | 1 | 0.976 | 0.878 | 1.03 (inactive) | 1.01 (inactive) | 1.01 (inactive) | 1 (inactive) | 1.01 (inactive) | 1.03 (inactive) | 0.983 (inactive) | 1.03 (inactive)
CC[C@@H]1C(=O)OC[C@@H]1Cc1cncn1C [Pilocarpine nitrate] (20 µM) | 1.03 | 1 | 0.987 | 0.556 | 0.95 (inactive) | 0.955 (inactive) | 1.01 (inactive) | 1.02 (inactive) | 1.01 (inactive) | 1.04 (inactive) | 0.993 (inactive) | 0.965 (inactive)
CC(C)(C)NCC(O)c1ccc(O)c(CO)c1 (stereo unspecified) [Salbutamol] (20 µM) | 1.05 | 0.99 | 1.03 | 0.843 | 1.08 (inactive) | 0.999 (inactive) | 1.03 (inactive) | 1.04 (inactive) | 1.02 (inactive) | 1 (inactive) | 0.998 (inactive) | 1.03 (inactive)
CCc1cccc2c3c([nH]c12)C(CC)(CC(=O)O)OCC3 (stereo unspecified) [Etodolac] (20 µM) | 1.08 | 1.03 | 1.1 | 1.06 | 1.06 (inactive) | 0.981 (inactive) | 1.06 (inactive) | 0.968 (inactive) | 0.949 (inactive) | 0.975 (inactive) | 0.991 (inactive) | 1.12 (inactive)
N=C(N)NC(=O)Cc1c(Cl)cccc1Cl [Guanfacine hydrochloride] (20 µM) | 0.939 | 0.961 | 1.03 | 0.811 | 0.903 (inactive) | 0.953 (inactive) | 1.01 (inactive) | 1.02 (inactive) | 0.99 (inactive) | 1.01 (inactive) | 1.01 (inactive) | 1.02 (inactive)
CCOC(=O)NNc1nncc2ccccc12 [Todralazine hydrochloride] (20 µM) | 0.521 | 1.14 | 1.04 | 1 | 0.967 (inactive) | 0.506 (inactive) | 0.955 (inactive) | 1.02 (inactive) | 0.984 (inactive) | 1.04 (inactive) | 1.01 (inactive) | 1.03 (inactive)
O=c1[nH]cc(F)c(=O)[nH]1 [5-fluorouracil] (20 µM) | 1.2 | 0.87 | 0.897 | 1.21 | 0.728 (inactive) | 0.767 (inactive) | 0.917 (inactive) | 0.626 (inactive) | 0.961 (inactive) | 0.945 (inactive) | 0.979 (inactive) | 0.918 (inactive)
CC1(C)S[C@@H]2[C@H](NC(=O)C(c3ccccc3)S(=O)(=O)O)C(=O)N2[C@H]1C(=O)O (stereo partly specified) [Sulbenicillin sodium salt] (20 µM) | 0 | 0.378 | 0.634 | 0 | 1.18 (inactive) | 0.0125 (active) | 0.086 (active) | 1.84 (inactive) | 0.969 (inactive) | 1.87 (active) | 1.08 (inactive) | 0.0641 (active)
CO/N=C(\C(=O)N[C@@H]1C(=O)N2C(C(=O)O)=C(COC(C)=O)CS[C@H]12)c1csc(N)n1 [Cefotaxime sodium salt] (20 µM) | 0.00126 | 0.00374 | 0.601 | 0.2 | 0.733 (inactive) | 0.0286 (active) | 0.0769 (active) | 0.143 (active) | 0.729 (inactive) | 0.574 (active) | 1.02 (inactive) | 0.055 (active)
CN1CCCC(n2nc(Cc3ccc(Cl)cc3)c3ccccc3c2=O)CC1 (stereo unspecified) [Azelastine hydrochloride] (20 µM) | 1.05 | 1.05 | 0.95 | 0.57 | 1.13 (inactive) | 0.963 (inactive) | 0.943 (inactive) | 1.03 (inactive) | 1.03 (inactive) | 1.01 (inactive) | 0.976 (inactive) | 0.937 (inactive)
Clc1ccc(COC(Cn2ccnc2)c2ccc(Cl)cc2Cl)cc1 (stereo unspecified) [Econazole nitrate] (20 µM) | 1.35 | 1.01 | 1.08 | 0.481 | 0.83 (inactive) | 0.815 (inactive) | 0.357 (active) | 1.01 (inactive) | 0.963 (inactive) | 1.02 (inactive) | 1.01 (inactive) | 0.404 (active)
COc1nc(N)nc2c1ncn2[C@@H]1O[C@H](CO)[C@@H](O)[C@@H]1O [Nelarabine] (20 µM) | 1.13 | 0.973 | 0.999 | 0.914 | 1.08 (inactive) | 0.945 (inactive) | 1.03 (inactive) | 1.01 (inactive) | 1.01 (inactive) | 0.989 (inactive) | 0.978 (inactive) | 1.03 (inactive)
NNc1nncc2ccccc12 [Hydralazine hydrochloride] (20 µM) | 0.972 | 0.997 | 1 | 0.792 | 1.07 (inactive) | 0.967 (inactive) | 1.03 (inactive) | 0.983 (inactive) | 1.01 (inactive) | 0.997 (inactive) | 0.994 (inactive) | 0.96 (inactive)
CCOC(=O)[C@H](CCc1ccccc1)N[C@H]1CS[C@H](c2cccs2)CN(CC(=O)O)C1=O [Temocapril hydrochloride] (20 µM) | 1.1 | 1.05 | 1.08 | 1.05 | 0.959 (inactive) | 0.989 (inactive) | 0.991 (inactive) | 0.997 (inactive) | 1.03 (inactive) | 1.04 (inactive) | 1.01 (inactive) | 1.01 (inactive)
CN1CCN(c2c(F)cc3c(=O)c(C(=O)O)cn(CCF)c3c2F)CC1 [Fleroxacin] (20 µM) | 0 | 0 | 0 | 0 | 0.153 (active) | 0.0453 (active) | 1.08 (inactive) | 0.785 (inactive) | 0.902 (inactive) | 0.26 (active) | 0.961 (inactive) | 1.15 (inactive)
CCOC(=O)[C@@](C)(N)Cc1ccc(O)c(O)c1 [Methyldopate hydrochloride] (20 µM) | 0.926 | 1.05 | 1.03 | 1.14 | 0.963 (inactive) | 1.04 (inactive) | 1.09 (inactive) | 1.22 (inactive) | 0.975 (inactive) | 0.898 (inactive) | 1.02 (inactive) | 1.07 (inactive)
O=C(O)CSCC(=O)NC1CCSC1=O (stereo unspecified) [Erdosteine] (20 µM) | 1.04 | 1.07 | 1.03 | 1.04 | 0.984 (inactive) | 0.962 (inactive) | 1.01 (inactive) | 0.971 (inactive) | 1 (inactive) | 0.993 (inactive) | 0.993 (inactive) | 0.988 (inactive)
Cc1ccccc1C(=O)Nc1ccc(C(=O)N2CCCC(O)c3cc(Cl)ccc32)c(C)c1 (stereo unspecified) [Tolvaptan] (20 µM) | 1.16 | 0.991 | 0.985 | 1.06 | 1.05 (inactive) | 0.919 (inactive) | 0.964 (inactive) | 0.955 (inactive) | 1.01 (inactive) | 0.995 (inactive) | 1 (inactive) | 0.924 (inactive)
